Only some compounds are listed: those with a hit (about 0.99% of all), similar ones and a draw of the others.
Keap1-Nrf2 PPI: Keap1-Nrf2 protein-protein interaction inhibitors, primary screen, biochemical, fluorescence polarization, single point; Kelch-like ECH-associated protein 1 (Homo sapiens), Q14145; Keap1 Kelch-Nrf2 peptide fluorescence polarization, 1536-well; inhibition, % at 9.4 µM; 340,000 compounds, 0.15% hits; AID 504523, 2011; in the data active = inhibition above about 12%; inconclusive = no clear call, values can overlap the other calls; inactive = below about 7.3%;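 note: human Keap1 Kelch domain with fluorescein labeled Nrf2 9mer peptide probe; higher means more block of Keap1 binding to Nrf2 peptide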
Cardiac RTF inh: cardiac RTF calcium sensitivity inhibitors, primary screen, biochemical, IANBD-TnC fluorescence, EC70 calcium; IANBD-labeled cardiac RTF, Ca2+ fluorescence; inhibition, % at 7.15 µM; 340,000 compounds, 0.12% hits; AID 493244, 2011;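 active = inhibition above the mean inhibition of all tested compounds plus 3 SD, cut at about 17% in these data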;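 note: assay run at fixed EC70 calcium of 1.6 mM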
LANA-H2A inh: blockers of LANA interaction with H2A/H2B – biochemical, FP readout, HTS, primary screen. inhibition, % (concentration not given with the values). AID 2629, 2010. Protein LANA1 (Human herpesvirus 8 type P (isolate GK18)), Q9QR71. 320,000 compounds, 0.6% hits. cell-free LANA-H2A/H2B peptide, fluorescence polarization; in the data active = inhibition mostly above about 10%, no sharp cut-off; inactive = mostly below about 6.7%
Target sequence (Q9QR71 whole entry, looked up): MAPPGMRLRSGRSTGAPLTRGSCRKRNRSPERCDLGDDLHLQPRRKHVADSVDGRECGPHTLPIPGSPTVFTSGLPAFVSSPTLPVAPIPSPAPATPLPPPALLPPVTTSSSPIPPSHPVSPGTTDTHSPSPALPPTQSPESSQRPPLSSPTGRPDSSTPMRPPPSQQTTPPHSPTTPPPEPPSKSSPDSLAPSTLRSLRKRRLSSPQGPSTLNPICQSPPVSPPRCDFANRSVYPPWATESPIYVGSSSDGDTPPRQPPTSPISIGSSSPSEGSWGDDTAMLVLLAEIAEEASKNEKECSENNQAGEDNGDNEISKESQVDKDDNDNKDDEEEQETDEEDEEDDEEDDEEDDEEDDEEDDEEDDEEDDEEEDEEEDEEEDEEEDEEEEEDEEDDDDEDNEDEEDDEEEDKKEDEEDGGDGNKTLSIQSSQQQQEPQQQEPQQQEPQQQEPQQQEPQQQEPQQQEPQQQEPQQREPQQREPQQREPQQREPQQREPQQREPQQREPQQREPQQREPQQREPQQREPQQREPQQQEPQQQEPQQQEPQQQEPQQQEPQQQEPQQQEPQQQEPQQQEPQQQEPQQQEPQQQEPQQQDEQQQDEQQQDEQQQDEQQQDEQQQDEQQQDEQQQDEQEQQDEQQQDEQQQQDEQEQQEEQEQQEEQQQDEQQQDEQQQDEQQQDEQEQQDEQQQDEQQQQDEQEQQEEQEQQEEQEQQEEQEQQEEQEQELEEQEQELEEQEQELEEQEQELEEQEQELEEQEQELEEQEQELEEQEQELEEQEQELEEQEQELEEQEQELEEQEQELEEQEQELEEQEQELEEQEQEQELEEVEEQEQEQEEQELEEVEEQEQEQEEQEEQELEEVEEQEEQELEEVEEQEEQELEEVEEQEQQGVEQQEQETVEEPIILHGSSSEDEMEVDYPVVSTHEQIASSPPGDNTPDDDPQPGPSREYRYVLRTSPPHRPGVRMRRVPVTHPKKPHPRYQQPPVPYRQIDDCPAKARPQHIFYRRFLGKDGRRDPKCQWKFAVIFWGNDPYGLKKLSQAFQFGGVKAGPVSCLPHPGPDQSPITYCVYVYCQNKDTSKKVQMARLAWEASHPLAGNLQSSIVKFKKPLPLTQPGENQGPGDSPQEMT
RTF Ca sens act: cardiac RTF calcium sensitivity activators, primary screen, biochemical, IANBD-TnC fluorescence, EC20 calcium; activation, % at 7.2 µM; IANBD-labeled TnC RTF fluorescence at EC20 calcium; 0% EC20 calcium, 100% full calcium; AID 493008, 2010; Troponin I, cardiac muscle (Homo sapiens) + Troponin T, cardiac muscle (Homo sapiens) + …; 340,000 compounds, 0.24% hits;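 active = activation above the mean over all tested compounds plus 3 SD, cut at about 30% in these data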;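 note: rise in fluorescence read as greater calcium sensitivity of cardiac thin filaments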
LANA DNA inh: inhibitors of KSHV C-LANA binding to DNA, primary screen, biochemical, fluorescence polarization, FAM-LBS DNA, MBP-C-LANA, single point. inhibition, % at 9 µM. 340,000 compounds, 0.078% hits. AID 504423, 2011;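 active = highest replicate inhibition at or above 60% at 9 µM, even if other replicates fall short; inactive = all replicates below 60% inhibition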
Keap1 Kelch bind: Keap1 Kelch domain binders by thermal stabilisation, dose response, biophysical, thermal shift, RT-PCR instrument, cherry-pick. shares compounds with Keap1-Nrf2 PPI. delta Tm; active compounds read high. max delta Tm, degrees C. 400 compounds, 8% hits; in the data active = max delta Tm above about 0.48 degrees C
Dye-only ctr: Sypro Orange dye melt without protein, dose response, artefact control for Keap1-Nrf2 interaction inhibitor project, biochemical, thermal shift counterscreen, cherry-pick. shares compounds with Keap1-Nrf2 PPI. Sypro Orange dye-only thermal melt, no protein, delta Tm; top dose 26 µM. delta Tm, degrees C (concentration not given with the values). 140 tested, under 10 active. AID 651858, 2012;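 active = at highest dose tested, delta Tm positive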
Large screens that a line does not name were inactive (follow-up assays come after a bar, where shown).

CCc1nc(SCC(=O)Nc2cc(C)on2)n[nH]1	none
Cc1cccc(NC(=O)CCN2CCCCC2)c1	Keap1-Nrf2 PPI 32 | Keap1 Kelch bind inactive | Dye-only ctr inactive
Cc1ccc2cc(CN(CCCO)S(=O)(=O)c3cccc4nsnc34)c(=O)[nH]c2c1C	Keap1-Nrf2 PPI 14 | Keap1 Kelch bind inactive | Dye-only ctr inactive
O=c1[nH]c2cc(C(F)(F)F)ccc2n1-c1cc(C(F)(F)F)ccc1O	Keap1-Nrf2 PPI 15 | Keap1 Kelch bind inactive
COc1cccc(NC(=O)Nc2nc(SC(C)(C)C)ns2)c1	none
Cc1ccc(S(=O)(=O)NCc2cccnc2)cc1C	none
NS(=O)(=O)c1ccc(NCCCn2ccnc2)c([N+](=O)[O-])c1	none
N=c1c(C(=O)NC2CCCC2)cc2c(=O)n3ccccc3nc2n1Cc1ccccc1	Keap1-Nrf2 PPI inconclusive | Keap1 Kelch bind inactive
CCOCCOc1nc2c(c(=O)n(C)c(=O)n2C)n1Cc1ccc(C)cc1	none
O=c1cc(-c2ccc(F)cc2)[nH][nH]1	none
Cc1nnnn1/C(=C\c1ccccc1)C(=O)OCC(=O)Nc1ccc(Cl)cc1F	none
Oc1ccc2c(c1)OCC1(O)Cc3cc(O)c(O)cc3C21 (stereo unspecified)	Keap1-Nrf2 PPI 18 (no result: LANA-H2A inh) | Keap1 Kelch bind inactive
O=C(NNS(=O)(=O)c1ccc(F)cc1)c1ccc(O)cc1	Keap1-Nrf2 PPI 43 | Keap1 Kelch bind inactive
Cn1nc(C(=O)NC2=NCCS2)ccc1=O	none
COc1cc(NC(=O)Cn2c(=O)n(CC3CCCO3)c(=O)c3ccccc32)cc(OC)c1 (stereo unspecified)	none
Cc1coc2c(C)c3oc(=O)c(CCC(=O)N4C[C@H]5C[C@@H](C4)c4cccc(=O)n4C5)c(C)c3cc12	none
O=C1c2cccc3c(O)ccc(c23)C(=O)N1Cc1ccco1	Keap1-Nrf2 PPI 37, RTF Ca sens act 574, LANA DNA inh 76 (no result: LANA-H2A inh) | Keap1 Kelch bind inactive
COc1ccc(Cl)cc1NC(=O)C1CCCN(S(C)(=O)=O)C1 (stereo unspecified)	none
Cc1ccc(NC(=S)NCc2ccc(F)cc2)c(C)c1	Keap1-Nrf2 PPI 22 | Keap1 Kelch bind inactive | Dye-only ctr inactive
CCC1OC2(C)OC(=N)C1(C#N)C(C#N)(C#N)C2c1ccccc1 (stereo unspecified)	Keap1-Nrf2 PPI 31, LANA DNA inh 63 | Keap1 Kelch bind inactive | Dye-only ctr inactive
COc1ccccc1Cn1c(=S)[nH]c2ccccc2c1=O	Keap1-Nrf2 PPI 99 | Keap1 Kelch bind inactive
CCCN(C(=O)c1cc(Cl)nc2ccccc12)C1CCS(=O)(=O)C1 (stereo unspecified)	none
O=C(C1=NN(c2ccccc2)C2C(=O)N(c3ccccc3)C(=O)C12)c1ccccc1 (stereo unspecified)	Keap1-Nrf2 PPI 54, RTF Ca sens act 33 | Keap1 Kelch bind inactive | Dye-only ctr inactive
CSc1nsc2nc(=O)c(/C=C3\C=Nc4ccccc43)c(N)n12	Keap1-Nrf2 PPI 14 | Keap1 Kelch bind 0.74
CN(C)CCNC(=O)c1c(NC(=O)c2ccccc2)sc2c1CCCC2	Keap1-Nrf2 PPI 17 (no result: LANA DNA inh) | Keap1 Kelch bind inactive
CC(C)C(c1nnnn1C1CCCC1)N1CCC(C(N)=O)CC1 (stereo unspecified)	none
CCOC(=O)C(C)(C)N(Cc1ccccc1C)S(=O)(=O)c1ccc(Cl)c([N+](=O)[O-])c1	Keap1-Nrf2 PPI 27 | Keap1 Kelch bind inactive | Dye-only ctr inactive
Cc1ccc(C2OC34CCCCCC3C(C#N)(C(=N)O4)C2(C#N)C#N)cc1 (stereo unspecified)	none
C=CCOc1ccc(CNc2ccc(NC(=O)CC(C)C)cc2)cc1OC	Keap1-Nrf2 PPI 17 | Keap1 Kelch bind inactive
Cc1ccc(NC(=S)N(CCCN2CCOCC2)Cc2ccco2)cc1C	none
O=C1c2cccc3c(O)ccc(c23)C(=O)N1c1ccc(Cl)cc1	Keap1-Nrf2 PPI 39, LANA-H2A inh 23, RTF Ca sens act 532 | Keap1 Kelch bind inactive
Cc1ccc(C)c(OCCCC(=O)NC2CCCCC2)c1	none
Cc1cc[n+](-c2[nH]c(=O)sc2/C=N/NC([S-])=Nc2ccccc2)cc1C	Keap1-Nrf2 PPI 32, RTF Ca sens act 51 (no result: LANA-H2A inh) | Keap1 Kelch bind inactive
COC(=O)CCCC1=CC2=C(c3ccccc3)C(=O)C(C)(OC(=O)C3CCCC3)C(=O)C2=CN1c1ccccc1 (stereo unspecified)	none
Cc1c(NC2=NC3(CCCCC3)Cc3ccccc32)c(=O)n(C)n1-c1ccccc1	none
O=C(C1CCC(=O)N(C2CC2)C1)N1CCC(Oc2cccc(F)c2)CC1 (stereo unspecified)	none
Cc1cc(C)cc(OCC(=O)OCCN2C(=O)c3ccccc3C2=O)c1	none
c1ccc(Nc2nc3ccccc3n3nnnc23)cc1	Keap1-Nrf2 PPI 24 | Keap1 Kelch bind inactive | Dye-only ctr inactive
Cn1cccc1/C=C1\SC(=S)N(NC(=O)c2ccc(F)cc2)C1=O	none
Cc1sc2ccccc2[n+]1CC(=O)c1ccccc1	Keap1-Nrf2 PPI 22 | Keap1 Kelch bind inactive
CN1/C(=C\C=O)C(C)(C)c2ccccc21	none
O=C(COC(=O)c1cccnc1Cl)Nc1ccc(N2CCCCC2)cc1	Keap1-Nrf2 PPI 43, LANA-H2A inh active (no result: LANA DNA inh) | Keap1 Kelch bind inactive | Dye-only ctr inactive
CCC1CCC(N2CCN(c3ccccc3F)CC2)CC1 (stereo unspecified)	none
Cc1cccn2c(=O)c3cc(S(=O)(=O)c4ccccc4)c(=N)n(Cc4cccnc4)c3nc12	Keap1-Nrf2 PPI 20 | Keap1 Kelch bind inactive
CCCCCCC(=O)O	none (no result: LANA-H2A inh)
CC1=C(C(=O)Nc2ccc(Cl)cc2C(=O)N2CCC(C(N)=O)CC2)SCCO1	none
N#C/C(=C\c1ccc[nH]1)C(=O)N1CCCCC1	Keap1-Nrf2 PPI 58 (no result: Cardiac RTF inh, RTF Ca sens act, LANA DNA inh) | Keap1 Kelch bind inactive
CC(C)(C)c1cc[n+](-c2[nH]c(=O)sc2/C=N/NC([S-])=Nc2ccccc2)cc1	Keap1-Nrf2 PPI 31, LANA-H2A inh 42, RTF Ca sens act 81 | Keap1 Kelch bind inactive | Dye-only ctr inactive
CCc1ccc(S(=O)(=O)Nc2cccc(C3OCCCO3)c2)cc1	none (no result: Cardiac RTF inh, RTF Ca sens act)
